Test systems include SR leukemia; RPMI-8226 leukemia; OVCAR-8 ovarian; OVCAR-5 ovarian; OVCAR-4 ovarian; SK-OV-3 ovarian; IGROV1 ovarian; OVCAR-3 ovarian; HS 578T breast; NCI/ADR-RES ovarian; BT-549 breast; MDA-MB-435 melanoma; SW-620 colon; MCF7 breast; HCT-116 colon; HCC-2998 colon; KM12 colon; MDA-MB-468 breast; T-47D breast.
Holding throughout (test): NCI-60 one-dose screen, 48 h (100 = growth as untreated, 0 = no growth, -100 = all killed)
What all share (settings): 10 µM unless noted

Among the data in PubChem BioAssay (NCI) are growth values, retold here.

The panel holds about 83,000 compounds, 20% with a hit somewhere; the sample as a whole holds those more often.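 The endpoint reported here, percent growth, reads 100 for growth as untreated, 0 for no net growth and -100 for all cells dead.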 Values without a mark were called inactive. The source made the active and inactive calls. Rule for the calls: active = growth percent below 10; inactive = the rest.

With `COc1ccc(-c2ccnc(SCc3cc4cc(Cl)ccc4[nH]c3=O)n2)cc1`, the growth in the test with SR leukemia was 92.5%; with RPMI-8226 leukemia, 73.8%; in the test with OVCAR-8 ovarian, 34.1%; in the test on OVCAR-5 ovarian, 135%; in the test on OVCAR-4 ovarian it was 10.1%; with SK-OV-3 ovarian, -2.33% (active). In addition, the growth in the test with IGROV1 ovarian was 95.8%; in the test with OVCAR-3 ovarian, 58.2%; in the test on HS 578T breast it was -5.84% (active); with NCI/ADR-RES ovarian it was 44.8%; in the test with BT-549 breast, -18.5% (active); in the test on MDA-MB-435 melanoma, 68.5%. In addition, the growth with SW-620 colon was 69.1%; in the test with MCF7 breast, 73%; in the test on HCT-116 colon it was 26.6%; with HCC-2998 colon, 100%; with KM12 colon, 94.7%; in the test with MDA-MB-468 breast it was 54.9%.
For the compound `Cc1sc(C(NC(=O)OCCn2c([N+](=O)[O-])cnc2C)C(F)(F)Cl)nc1-c1ccc(OC(F)(F)F)cc1` (stereo unspecified), the growth in the test with SR leukemia was 5.16% (active); in the test with RPMI-8226 leukemia, 2.36% (active); in the test on OVCAR-8 ovarian, -65.9% (active); in the test on OVCAR-5 ovarian, -96% (active); in the test with OVCAR-4 ovarian, -37.7% (active); in the test with SK-OV-3 ovarian, -84.8% (active). For the same compound, the growth in the test with IGROV1 ovarian is -80.6% (active); in the test on OVCAR-3 ovarian, -59.6% (active); in the test with HS 578T breast, -31.1% (active); in the test with T-47D breast it was -66.1% (active); in the test on BT-549 breast, -92.2% (active); in the test with MDA-MB-435 melanoma, -43.7% (active). Besides, the growth was -67.1% (active) with SW-620 colon; -85.1% (active) in the test with MCF7 breast; -80.3% (active) in the test on HCT-116 colon; -96.6% (active) in the test on HCC-2998 colon; -61.9% (active) with KM12 colon.
With `O=C(c1ccc(Cl)cc1)c1ccc(OCCCN2CCN(c3ccncc3)CC2)cc1`, the growth with SR leukemia was -32% (active); in the test with RPMI-8226 leukemia it was 10.2%; in the test on OVCAR-8 ovarian it was 75.7%; in the test on OVCAR-5 ovarian it was 69%; in the test on OVCAR-4 ovarian, 47.3%; with SK-OV-3 ovarian, 34.8%. Besides, the growth is 67.3% in the test with IGROV1 ovarian; 56.4% with OVCAR-3 ovarian; 53.7% in the test with HS 578T breast; 26.9% in the test on BT-549 breast; 41.4% in the test with MDA-MB-435 melanoma; 19.5% in the test on SW-620 colon. Besides, the growth is 13.6% with MCF7 breast; 17.4% with HCT-116 colon; 64.9% in the test with HCC-2998 colon; 57.9% with KM12 colon; -16.8% (active) in the test on MDA-MB-468 breast.
As for `C/C(=N\N=C\c1cc([N+](=O)[O-])ccc1Cl)c1ccc2c(c1)Nc1ccccc1S2`, the growth was 31.3% in the test with SR leukemia; 71.7% in the test with RPMI-8226 leukemia; 16.6% in the test with OVCAR-8 ovarian; 69.4% in the test on OVCAR-5 ovarian; -10.7% (active) in the test on OVCAR-4 ovarian; 40.4% in the test with SK-OV-3 ovarian. The growth was 40% in the test on IGROV1 ovarian; -4% (active) in the test with OVCAR-3 ovarian; 27.1% with HS 578T breast; 29.7% with T-47D breast; 63% in the test with BT-549 breast; 77.2% with MDA-MB-435 melanoma. Also, the growth in the test with SW-620 colon is 50%; in the test with MCF7 breast, 63.1%; with HCT-116 colon, 11.1%; with HCC-2998 colon, 90.5%; in the test with KM12 colon it was 89.1%; in the test with MDA-MB-468 breast, 34.1%.
Consider `COc1ccc(C(=O)/C=C/c2ccc(Oc3nc(Nc4ccc(F)cc4)nc(N(C)C)n3)c(OC)c2)cc1`, for which the growth with SR leukemia was 12.2%; in the test on RPMI-8226 leukemia it was 4.01% (active); in the test with OVCAR-8 ovarian it was 37.9%; in the test with OVCAR-5 ovarian it was 82.6%; in the test on OVCAR-4 ovarian, 43.5%; in the test with SK-OV-3 ovarian it was 94.4%. The growth was 63.1% with IGROV1 ovarian; 57.2% in the test with OVCAR-3 ovarian; 58.3% in the test on HS 578T breast; 19.7% with T-47D breast; -4.17% (active) in the test with BT-549 breast; 51.4% with MDA-MB-435 melanoma. For the same compound, the growth was 12.4% in the test with SW-620 colon; 15.6% in the test on MCF7 breast; 0.959% (active) in the test on HCT-116 colon; 100% in the test with HCC-2998 colon; 70.2% in the test on KM12 colon; 40.6% in the test with MDA-MB-468 breast.
Regarding `CC(C)(C)OC(=O)/C=C/c1cccc2c1C(=O)NC(C)(c1cc3cc(Cl)ccc3oc1=O)N2` (stereo unspecified), the growth in the test on SR leukemia is 8.86% (active); in the test with RPMI-8226 leukemia, 1.99% (active); in the test on OVCAR-8 ovarian, 39.1%; in the test on OVCAR-5 ovarian, 67.1%; in the test on OVCAR-4 ovarian, 43.9%; in the test with SK-OV-3 ovarian it was 47.6%. Moreover, the growth is 44.7% with IGROV1 ovarian; 43.8% in the test on OVCAR-3 ovarian; 65.1% with HS 578T breast; 25.4% in the test on NCI/ADR-RES ovarian; 15.2% in the test with BT-549 breast; 62.2% in the test on MDA-MB-435 melanoma. The growth was 55.7% with SW-620 colon; 17.5% in the test with MCF7 breast; 31.5% in the test with HCT-116 colon; 52.9% with HCC-2998 colon; 19.9% in the test with KM12 colon; 11.6% with MDA-MB-468 breast.
For `C=C1CCC2C3(C)COC(c4ccccc4F)OC3CCC2(C)C1CC(O)C1=CCOC1=O` (stereo unspecified), the growth in the test with SR leukemia was 30.9%; with RPMI-8226 leukemia, 10.7%; in the test with OVCAR-8 ovarian it was -11.4% (active); in the test with OVCAR-5 ovarian, 74.9%; in the test with OVCAR-4 ovarian, 50.3%; in the test on SK-OV-3 ovarian, 110%. For the same compound, the growth with IGROV1 ovarian was 51.4%; with OVCAR-3 ovarian, 31.1%; in the test with HS 578T breast, 78.3%; in the test with NCI/ADR-RES ovarian, 5.4% (active); with BT-549 breast it was -18.8% (active); in the test with MDA-MB-435 melanoma, 27.5%. Moreover, the growth in the test with SW-620 colon is -6.12% (active); with MCF7 breast, 15.2%; with HCT-116 colon it was -59.4% (active); in the test on HCC-2998 colon, 36.7%; in the test on KM12 colon it was 45.3%; in the test on MDA-MB-468 breast, 63.9%.
In the case of `C[C@H](Nc1nc(NCCc2ccccc2)nc2ccccc12)c1ccccc1`, the growth was -64.3% (active) in the test with SR leukemia; -37.5% (active) in the test with RPMI-8226 leukemia; -78.6% (active) in the test with OVCAR-8 ovarian; -92.2% (active) in the test on OVCAR-5 ovarian; -31.4% (active) with OVCAR-4 ovarian; -88.9% (active) with SK-OV-3 ovarian. The growth with IGROV1 ovarian is -84.6% (active); in the test on OVCAR-3 ovarian, -70.1% (active); with NCI/ADR-RES ovarian, -73.9% (active); with T-47D breast, -55.1% (active); in the test on BT-549 breast, -86.9% (active); in the test on MDA-MB-435 melanoma, -88.5% (active). Further, the growth in the test on MCF7 breast is -87.4% (active); with HCT-116 colon, -83.7% (active); in the test on HCC-2998 colon, -98.7% (active); in the test with KM12 colon, -77.2% (active); in the test with MDA-MB-468 breast it was -96.3% (active).
